Laboratory results taken from PubChem BioAssay (NCI).
About 83,000 compounds went through this panel and 20% of them were active in at least one assay; those are over-represented in the sample as a whole.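 Step 1: grow cells in 96-well plates. Step 2: add test compound at a single concentration. Step 3: incubate 48 h. Step 4: record percent growth.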 Active and inactive are the calls of the source. Rule for the calls: active = growth percent below 10; inactive = the rest.

System: HL-60(TB) leukemia
Assay: NCI-60 one-dose screen, 48 h (100 = growth as untreated, 0 = no growth, -100 = all killed)
Conditions: 10 µM unless noted

Structure (SMILES) | growth
COc1ccc(C(=O)NNC(=O)CSc2nc3sc4c(c3c(=O)n2-c2ccc(Cl)cc2)CCCC4)cc1 | 64.5% (inactive)
COc1ccc(CCN2C(=O)/C(=C/c3csc(C#N)n3)SC2=S)cc1 | -23.8% (active)
Cc1ccc(-c2cc(-c3cc4ccccc4nc3Cl)[nH]c(=O)n2)cc1 | -32.7% (active)
OCNc1ccc(-n2cnc3cc(-c4ccc(O)cc4)ccc32)cc1C(F)(F)F | -2.45% (active)
CS(=O)(=O)Nc1cccc(-n2cnc3cc(-c4ccc(O)cc4)ccc32)c1 | 7.73% (active)
